The record followed here is PubChem BioAssay (NCI).

About 79,000 compounds went through this panel and 15% of them were active in at least one assay; those are over-represented in the sample as a whole. Unmarked numbers belong to inactive results. No stated cut-off is given here; in the data, active means growth inhibition above about 70%; inactive means the rest.

A short description of the first assay: NCI Yeast Anticancer Drug Screen. Data for the sgs1 mgt1 strain (AID 161).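 Further: 0% = growth of cultures given vehicle only.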 Particulars: S. cerevisiae sgs1 mgt1 strain, at 50.0 µM, active compounds read high. An outline of the steps:
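This yeast growth screen uses a strain with defined DNA-repair lesions; compound-treated growth is compared with vehicle-treated growth.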
As to `COc1ccc(/C=C(/NC(=O)c2ccccc2)C(=O)O)c(OC)c1C`, the growth inhibition was 1.3%.
For `Cc1ccc2c(c1)C(OC(=O)Nc1ccccc1)CCC2` (stereo not given), the growth inhibition is 3.5%.
On the same count and under the same terms, the same measure for `CC(C)(C)C(=O)N1C(C(=O)O)Cc2ccccc2[C@@H]1Cc1ccccc1` (stereo not given in full): -16.1%; for `O=[N+]([O-])c1cccnc1Sc1nc2ccccc2[nH]1`: 25.5%.
Still for that read-out and setting: the same measure for `CCOCC1c2ccccc2CCN1Cc1c[nH]c2ccccc12` (stereo not given): -2.85%.
Same read-out and setting: the same measure for `C1C2CC3CC1CC(c1nn4c(C56CC7CC(CC(C7)C5)C6)nnc4s1)(C2)C3`: -9.1%.
In the case of `CCC1C[N+]2(C)CCc3cc(OC)c(OC)cc3C2CC1=O` (stereo not given), the growth inhibition is 12.8%.
The same measure, in the same setting: the same measure for `CCCCN=C(OC1C=CCCC1)SC` (stereo not given): -14.6%; for `COc1cc2oc(=O)ccc2cc1[C@@H]1OC(=O)[C@@]2(C)O[C@@H]12`: -1.35%.
Still for that read-out and setting: the result for `CCCCCCCCCCCCCCCCCCN=C(N)N` reads 12.8%.
Take `CCCCCCCI`: the growth inhibition was 6.9%.
The same measure, in the same setting: the result for `CCCC(C)C(=O)OC(C)CC(C)C` (stereo not given) reads 21.9%.
Consider `O=C(NCN1CCOCC1)Nc1ccc(Cl)cc1`, for which the growth inhibition was -4.8%.
Still for that read-out and setting: the same measure for `O=C(CN1CCCC1)Nc1ccc2sc3ccccc3c(=O)c2n1`: -5.75%; for `S=c1[nH]ncc(SCc2ccccc2)c1SCc1ccccc1`: -8.05%.
On the same count and under the same terms, the result for `O=C(O)C1CSC(c2cccs2)N1` (stereo not given) reads -4.4%; that for `Nc1nc2c(c(=O)[nH]1)CN(CCCN1CCOCC1)CN2`, -19.1%; that for `C/C=C/C1N(C)CCCN1C`, -7.25%.
Same read-out and setting: the result for `CN(C)CCNC(=O)c1cccc2nc3c(C(=O)NCCN(C)C)cccc3nc12` reads -46.6%; that for `O=C(c1nc2ccc(Cl)cc2[nH]c1=O)C(O)c1ccc2c(c1)OCO2` (stereo not given), -3.85%.
For the compound `N=C(N)Sc1cc(O)c2ccccc2c1O`, the growth inhibition is -28.1%.
The same measure, in the same setting: the same measure for `O=C(CCc1ccccc1)NC(=S)Nc1cccc([N+](=O)[O-])c1`: 53.5%.
On the same count and under the same terms, the same measure for `Cc1ccc(NC(=O)Nc2cccc(Cl)c2C)cc1C`: 12.8%; for `CCOC(=O)/C(Cc1cnc2ccccc2n1)=N\O`: -8.95%.
The same measure, in the same setting: the result for `CN(C)C(=O)C1CCC(=O)N1` (stereo not given) reads 6.6%.
For the compound `CN1C(NC(=O)C(C)(C)O)C(C)(C)C(C)(C)C1NC(=O)C(C)(C)O` (stereo not given), the growth inhibition was 42.3%.
For the compound `O=C(CCc1cc(O)cc(O)c1)NCCc1cc(OCc2ccccc2)cc(OCc2ccccc2)c1`, the growth inhibition was 45%.
The same measure, in the same setting: the result for `Cc1ccc(S(=O)(=O)N2CCCCC2)cc1` reads 38.3%.
On to `CC(CCCSC(=N)N)SC(=N)N` (stereo not given), for which the growth inhibition was -0.3%.
The same measure, in the same setting: the same measure for `O=Cc1ccc(O)cn1`: -4.4%; for `CCN(CC)CCOC(=O)c1ccc(N=Nc2ccc(O)cc2)cc1`: -17.9%.
On the same count and under the same terms, the result for `CC(C)OC/N=C(/N)NC#N` reads -29.4%.
Still for that read-out and setting: the result for `CC1(C)COC(c2ccc(Cl)cc2)OC1` reads 4.3%.
Regarding `NC(=O)C(CCN1CCCCC1)c1ccccc1` (stereo not given), the growth inhibition was 7.75%.
Still for that read-out and setting: the result for `c1ccc(N2CCN(c3ccccn3)CC2)nc1` reads 2.5%.
Same read-out and setting: the result for `N#Cc1cc2ccccc2n(Cc2ccccc2)c1=O` reads -9.4%.
Same read-out and setting: the result for `CNCC(O)(C(=O)O)C(=O)O` reads -32.9%; that for `CC(I)CNC1=NCC(=O)N1` (stereo not given), -9.9%.
On to `Nc1ccc(C(C(=O)O)c2ccccc2)cc1Cl` (stereo not given), for which the growth inhibition was 20.9%.
The same measure, in the same setting: the same measure for `COc1ccccc1C1C2=C(COC2=O)Oc2cc3c(cc21)OCO3` (stereo not given): -29.1%.

A short description of the next assay: NCI Yeast Anticancer Drug Screen. Data for the cln2 rad14 strain (AID 165).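 Further: 0% = growth equal to vehicle treated cultures.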 The note with it: S. cerevisiae cln2 rad14 strain, at 50.0 µM, active compounds read high. An outline of the steps:
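Yeast carrying cln2 and rad14 alterations (cell cycle control and DNA damage repair) were exposed to compounds. Growth inhibition was measured against vehicle-treated controls.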
Consider `COc1ccc(/C=C(/NC(=O)c2ccccc2)C(=O)O)c(OC)c1C`, for which the growth inhibition was -66%.
The same measure, in the same setting: the same measure for `Cc1ccc2c(c1)C(OC(=O)Nc1ccccc1)CCC2` (stereo not given): 6.05%.
The same measure, in the same setting: the result for `CC(C)(C)C(=O)N1C(C(=O)O)Cc2ccccc2[C@@H]1Cc1ccccc1` (stereo not given in full) reads 22.5%; that for `O=[N+]([O-])c1cccnc1Sc1nc2ccccc2[nH]1`, -20.5%; that for `CCOCC1c2ccccc2CCN1Cc1c[nH]c2ccccc12` (stereo not given), -5.15%.
On the same count and under the same terms, the same measure for `C1C2CC3CC1CC(c1nn4c(C56CC7CC(CC(C7)C5)C6)nnc4s1)(C2)C3`: 11.2%; for `CCC1C[N+]2(C)CCc3cc(OC)c(OC)cc3C2CC1=O` (stereo not given): 19.9%.
Regarding `CCCCN=C(OC1C=CCCC1)SC` (stereo not given), the growth inhibition was 9.95%.
Same read-out and setting: the result for `COc1cc2oc(=O)ccc2cc1[C@@H]1OC(=O)[C@@]2(C)O[C@@H]12` reads -35.7%; that for `CCCCCCCCCCCCCCCCCCN=C(N)N`, 22.4%.
In the case of `CCCCCCCI`, the growth inhibition was -21.6%.
The same measure, in the same setting: the same measure for `CCCC(C)C(=O)OC(C)CC(C)C` (stereo not given): -0.75%.
The same measure, in the same setting: the same measure for `O=C(NCN1CCOCC1)Nc1ccc(Cl)cc1`: -22.3%; for `O=C(CN1CCCC1)Nc1ccc2sc3ccccc3c(=O)c2n1`: 21.6%.
On the same count and under the same terms, the same measure for `S=c1[nH]ncc(SCc2ccccc2)c1SCc1ccccc1`: -15.1%; for `O=C(O)C1CSC(c2cccs2)N1` (stereo not given): 1.4%; for `Nc1nc2c(c(=O)[nH]1)CN(CCCN1CCOCC1)CN2`: 68%.
Regarding `C/C=C/C1N(C)CCCN1C`, the growth inhibition is 18%.
`CN(C)CCNC(=O)c1cccc2nc3c(C(=O)NCCN(C)C)cccc3nc12`: the growth inhibition is -33.7%.
The same measure, in the same setting: the same measure for `O=C(c1nc2ccc(Cl)cc2[nH]c1=O)C(O)c1ccc2c(c1)OCO2` (stereo not given): 21.1%.
On the same count and under the same terms, the same measure for `N=C(N)Sc1cc(O)c2ccccc2c1O`: -45.8%; for `O=C(CCc1ccccc1)NC(=S)Nc1cccc([N+](=O)[O-])c1`: -13.8%; for `Cc1ccc(NC(=O)Nc2cccc(Cl)c2C)cc1C`: -1.85%.
On the same count and under the same terms, the same measure for `CCOC(=O)/C(Cc1cnc2ccccc2n1)=N\O`: -52.5%; for `CN(C)C(=O)C1CCC(=O)N1` (stereo not given): -4.95%; for `CN1C(NC(=O)C(C)(C)O)C(C)(C)C(C)(C)C1NC(=O)C(C)(C)O` (stereo not given): 6.8%.
Turning to `O=C(CCc1cc(O)cc(O)c1)NCCc1cc(OCc2ccccc2)cc(OCc2ccccc2)c1`, the growth inhibition was 33.2%.
Same read-out and setting: the result for `Cc1ccc(S(=O)(=O)N2CCCCC2)cc1` reads -26.1%; that for `CC(CCCSC(=N)N)SC(=N)N` (stereo not given), 24.2%.
As for `O=Cc1ccc(O)cn1`, the growth inhibition is -11.9%.
The same measure, in the same setting: the same measure for `CCN(CC)CCOC(=O)c1ccc(N=Nc2ccc(O)cc2)cc1`: -6.25%.
On the same count and under the same terms, the same measure for `CC(C)OC/N=C(/N)NC#N`: 12.6%.
The same measure, in the same setting: the same measure for `CC1(C)COC(c2ccc(Cl)cc2)OC1`: -12.5%; for `NC(=O)C(CCN1CCCCC1)c1ccccc1` (stereo not given): 9.5%; for `c1ccc(N2CCN(c3ccccn3)CC2)nc1`: -21.5%.
Turning to `N#Cc1cc2ccccc2n(Cc2ccccc2)c1=O`, the growth inhibition was 7.85%.
The same measure, in the same setting: the result for `CNCC(O)(C(=O)O)C(=O)O` reads 6.05%.
As to `CC(I)CNC1=NCC(=O)N1` (stereo not given), the growth inhibition was -21.1%.
The same measure, in the same setting: the result for `Nc1ccc(C(C(=O)O)c2ccccc2)cc1Cl` (stereo not given) reads -1.55%.
With `COc1ccccc1C1C2=C(COC2=O)Oc2cc3c(cc21)OCO3` (stereo not given), the growth inhibition is 3.75%.
